PP5 primary: PP5 phosphatase inhibitors, primary screen, biochemical, fluorescence; inhibition, % at 6.7 µM; actives 0.18% (n = 320,000); purified PP5c, OMFP substrate fluorescence;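 active = inhibition above the campaign's mean inhibition across all tested compounds plus 3 SD, cut at about 9.5% in these data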;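 note: 0% = DMSO only and 100% = 100 µM cantharidin control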
NR1D1 modulator: modulators of Rev-erb alpha DNA binding, primary screen, biochemical, FITC-DNA, fluorescence polarization, uHTS. actives 0.79% (n = 370,000). Rev-erbα–FITC-DNA binding, 90 min. Nuclear receptor subfamily 1 group D member 1 (Homo sapiens), P20393. activity, % at 10 µM. AID 1259318, 2017;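 active = activity above about 14%, limit read from the data; passing the limit was not always enough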;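 note: 0% = DMSO wells with 35 nM protein and 100% = DMSO wells with 750 nM protein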
Target sequence (P20393 whole entry, looked up): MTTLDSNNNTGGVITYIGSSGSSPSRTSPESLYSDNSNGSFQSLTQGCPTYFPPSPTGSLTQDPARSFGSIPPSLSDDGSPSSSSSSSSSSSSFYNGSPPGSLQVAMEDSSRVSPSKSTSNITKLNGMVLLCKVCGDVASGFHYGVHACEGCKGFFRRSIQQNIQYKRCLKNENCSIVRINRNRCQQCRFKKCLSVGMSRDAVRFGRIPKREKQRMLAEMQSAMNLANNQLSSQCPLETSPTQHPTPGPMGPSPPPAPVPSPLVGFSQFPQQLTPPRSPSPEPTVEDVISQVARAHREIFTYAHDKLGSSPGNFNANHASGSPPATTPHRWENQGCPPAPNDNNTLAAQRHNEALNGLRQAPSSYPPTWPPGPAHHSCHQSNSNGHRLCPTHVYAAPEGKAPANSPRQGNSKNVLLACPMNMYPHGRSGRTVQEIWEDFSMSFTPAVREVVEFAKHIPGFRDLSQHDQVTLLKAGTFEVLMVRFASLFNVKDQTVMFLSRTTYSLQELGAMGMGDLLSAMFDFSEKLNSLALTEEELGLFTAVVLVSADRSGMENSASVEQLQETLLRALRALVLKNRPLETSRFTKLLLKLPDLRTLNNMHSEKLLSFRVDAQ
PG9 Ab binder: binders of HIV-1 gp120 antibody PG9, primary screen, biochemical, TR-FRET. actives 0.43% (n = 360,000). inhibition, % at 6.7 µM. AID 624416, 2012. HIV-1 gp120 / PG9 antibody interaction. TR-FRET gp120-PG9 antibody binding; in the data active = inhibition above about 8.5%
PP1 counter: PP1-alpha phosphatase inhibitors, primary screen, counter-screen for PP5 inhibitor project, biochemical, fluorescence, OMFP substrate, single point; Serine/threonine-protein phosphatase PP1-alpha catalytic subunit (Homo sapiens), P62136; purified PP1alpha; inhibition, % at 6.7 µM; actives 0.9% (n = 320,000);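 active = inhibition above the mean inhibition of all tested compounds plus 3 SD, computed separately for each screening campaign, cut at about 15% in these data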
GASC-1 inh: inhibitors of GASC-1 histone demethylase, primary screen, biochemical, fluorescence, DELFIA europium. GST-JMJD2C(1-420) H3K9me3 demethylation. inhibition, % at 2.35 µM. actives 0.069% (n = 330,000). Lysine-specific demethylase 4C (Homo sapiens), Q9H3R0;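 active = more than half of a compound's replicate wells show inhibition beyond 50%, single wells judged on their own value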;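 note: signal counts dimethyl H3K9 product captured on neutravidin plate; 0% = median of DMSO wells and 100% = 0.3 times that DMSO median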
proKLK7 act: proKLK7 zymogen activators, primary screen, biochemical, fluorescence intensity | purified proKLK7, EDANS-DABCYL substrate fluorescence; 100% is mature enzyme control, 0% vehicle | activation, % at 7 µM | Kallikrein-7 (Homo sapiens), P49862 | actives 0.9% (n = 370,000) | AID 652039, 2013;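 active = activation above the mean of all tested compounds plus 3 SD, computed per campaign excluding outliers beyond control limits, cut at about 13% in these data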
proKLK7 act conf: proKLK7 zymogen activators, confirmation, biochemical, fluorescence intensity, triplicate; shares compounds with proKLK7 act; purified proKLK7, EDANS-DABCYL substrate fluorescence; scaled: vehicle 0, mature enzyme 100; activation, % at 7 µM; actives 68% (n = 3,200);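 active = activation, as change over the incubation, above the mean of all tested compounds plus 3 SD, cut at about 13% in these data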
EDANS interfere: EDANS-DABCYL substrate optical interference, artefact control for kallikrein-7 zymogen activator project, biochemical, fluorescence intensity, high throughput | actives 80% (n = 3,200) | no enzyme, 4 h; solvent 0%, active enzyme control 100% | activation, % at 7 µM | shares compounds with proKLK7 act;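 active = activation above the all-compound mean plus 3 SD, ignoring values outside control-based bounds, cut at about 4.8% in these data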;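 note: value is the 4 h activation minus the activation read at time zero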
EDANS interf: counter-screen for kallikrein-7 activators: EDANS-DABCYL interference, dose response; shares compounds with proKLK7 act; EDANS-DABCYL peptide fluorescence interference, no enzyme; EC50, µM; actives 20% (n = 250); AID 720493;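 active = compounds that raise the fluorescence signal in this interference counterscreen, with EC50 at or below 10 µM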;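 note: intact quenched peptide substrate alone read at 355 nm excitation and 520 nm emission; signal is fluorescence gain from T0 to T4 after four hours at room temperature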
The depositor's hits bear a star; i = inactive; / = no result given. Most compounds without a hit are left out; they make up all but 2.8% or so of the library.

SMILES | PP5 primary | NR1D1 modulator | PG9 Ab binder | PP1 counter | GASC-1 inh | proKLK7 act | proKLK7 act conf | EDANS interfere | others
CN(C)c1cccc2c(S(=O)(=O)NC(=O)[C@H]3O[C@@H](n4cnc5c(N)ncnc54)[C@H](O)[C@@H]3O)cccc12 | / | 1 | 0 | / | / | 25* | 35* | 23* | EDANS interf=8.8*
COc1cccc(NC(=O)Nc2nc3ncccn3c2-c2ccc(C)cc2)c1 | / | -8 | / | / | / | -2 | / | /
O=C(Nc1ccc2c(c1)OCO2)c1cc(-c2ccc(O)cc2)on1 | -1 | -3 | 1 | 2 | -6 | 20* | 21* | 14* | EDANS interf=i
Cc1ccc(NC(=O)OC2CC3CC2[C@H]2CCCCN2C3)cc1 (some centres undefined) | / | 11 | / | / | / | 0 | / | /
C[C@H]1[C@@H](OC(=O)Nc2cccc(C(F)(F)F)c2)CC[C@@]23CCCN2C(=O)CCC[C@@H]13 | / | 1 | / | / | / | / | / | /
CC(OC(=O)c1ccc(NC(=O)CC#N)cc1)C(=O)NC(c1ccccc1)c1ccccc1 (centres undefined) | / | -3 | 0 | / | 2 | 0 | / | /
Cc1cccn2c(=O)c(/C=C(\C#N)C(N)=O)c(Oc3ccccc3)nc12 | -1 | -4 | -1 | 2 | -24 | 15* | -8 | -9
CCOC(=O)C1=C(CSc2nc(C)cc(C)c2C#N)OC(N)=C(C#N)C1c1ccccc1 (centres undefined) | 6 | 1 | 0 | 4 | -1 | 26* | 33* | 30*
COc1ccc(-c2coc3cc(OC(C)=O)c(OC)cc3c2=O)cc1 | / | -2 | 0 | / | / | 43* | 153* | 111*
CC(=O)Oc1ccc2cc(-c3cccnc3)c(=O)oc2c1 | / | -20 | 2 | / | / | 266* | 72* | 72*
CC[n+]1c(/C=C(/C)SC)sc2ccccc21 | -1 | 7 | 1 | -5 | 1 | 0 | / | /
N=c1c(C(=O)NCc2ccc(F)cc2)cc2c(=O)n3ccccc3nc2n1CC1CCCO1 (centres undefined) | 4 | -2 | 3 | -2 | 0 | 21* | -59 | -54
Cn1c(C(=O)NCc2ccccn2)cc2c(=O)n3ccccc3nc21 | 2 | -1 | 1 | -2 | i | 53* | 66* | 67*
Cn1c(/C=C/c2ccccc2)nc2ccccc2c1=O | 4 | 3 | -3 | 2 | -6 | 0 | / | /
COc1ccc(C2CC(=O)C(c3ccccc3OC)=CN2Cc2ccccc2)cc1 (centres undefined) | / | -3 | -1 | / | / | 0 | / | /
CC1(C)CC(=O)c2cc(OCC(=O)O)ccc2O1 | 2 | 0 | 0 | 0 | -5 | 14* | 42* | 48*
CCc1ccccc1CNC(=O)C1CCC(CNS(=O)(=O)c2cccc3cccnc23)CC1 (centres undefined) | / | 4 | / | / | / | 0 | / | /
CCCCNS(=O)(=O)/C=C/c1ccccc1CCNC(=O)OC(C)(C)C | / | -8 | / | / | / | 0 | / | /
Nc1nc2cc3c(cc2cc1C(=O)NCc1cccnc1)OCO3 | / | 3 | -2 | / | / | 18* | 30* | 36*
CC1(O)C(=O)C2(C)C=CC1C1C(=O)N(c3ccccc3)C(=O)C12 (centres undefined) | / | 5 | 1 | / | / | 0 | / | /
O=C(Cc1c[nH]c2ccccc12)Nc1ccc(Nc2cccnc2)c(-c2ccc(Cl)c(Cl)c2)c1 | / | 3 | 0 | / | / | -2 | / | /
O=c1c2ccccc2nnn1Cc1ccco1 | / | -6 | -3 | / | / | 0 | / | /
COc1cccc(C2NC(=S)NC(C)=C2C(C)=O)c1 (centres undefined) | / | -1 | -1 | / | / | 0 | / | /
Cc1cccn2c(=O)c3cc(C(=O)NCCN4CCOCC4)c(=N)n(CCCN4CCOCC4)c3nc12 | 0 | -2 | 1 | 2 | -5 | 25* | 4 | 8.1*
CCOP(=O)(OCC)c1nc(-c2cccc3ccccc23)oc1N1CCOCC1 | 0 | -1 | 1 | 1 | -3 | 63* | 63* | 58*
SMILES | PP5 primary | NR1D1 modulator | PG9 Ab binder | PP1 counter | GASC-1 inh | proKLK7 act | proKLK7 act conf | EDANS interfere | others
CCCn1c(=N)c(C(=O)NCC2CCCO2)cc2c(=O)n3cccc(C)c3nc21 (centres undefined) | 1 | -3 | 0 | -8 | -40 | 83* | 5 | 3
Cc1sc(-c2ccncc2)nc1OC(=O)c1ccccc1 | 0 | -2 | -1 | 3 | -1 | 19* | 34* | 29*
Cc1nn2c(c1-c1ccccc1)NC1=C(C(=O)CCC1)C2c1ccccc1 (centres undefined) | 3 | -1 | 1 | -5 | -5 | 30* | 63* | 74*
CCOc1ccccc1N1CCN(C(=O)Nc2ccc(Cl)c(Cl)c2)CC1 | 2 | / | / | -1 | 11 | / | / | /
CCC(=O)Oc1ccc2c(C)cc(=O)oc2c1C | 1 | 2 | -1 | 0 | 4 | 422* | 697* | 675*
O=C(CCCCCN1C(=O)c2ccccc2C1=O)Oc1ccc2c3c(c(=O)oc2c1)CCC3 | 1 | -4 | 0 | -1 | 6 | 31* | 215* | 146*
C[C@@H]1ON(C)[C@H]2C[C@H]3c4[nH]c5cccc(-c6ccc7c(c6)OCO7)c5c4CCN3C(=O)[C@@H]12 | / | 3 | 0 | / | / | -3 | / | /
Cc1ccc(-c2nnc(SCC(=O)c3ccc(O)c(O)c3)n2-c2ccc(Cl)cc2)cc1 | / | 1 | / | / | / | 0 | / | /
C=CCc1c(C)[nH]c2c(OC)cccc2c1=S | 3 | -3 | -1 | 0 | -1 | 29* | 13* | 18*
CN1CC=C2C(C#N)=C(N)C(C#N)(C#N)[C@H](c3cccc(Cl)c3)C2C1 (some centres undefined) | 1 | 3 | -1 | -3 | -9 | 13* | 34* | 35*
CCCC1CCC2(CCCN2CCOC(=O)Nc2ccccc2OC)CC1 (centres undefined) | / | 6 | / | / | / | / | / | /
CCCc1cc(=O)oc2c(CN(CC)CC)c(O)c(Cl)cc12 | -1 | 1 | 0 | -5 | -4 | 53* | 66* | 68*
